G9a block: blocks human histone lysine methyltransferase G9a. hit rate 8.8% among 350,000. G9a H3K9 monomethylation, AlphaScreen, 2 h. Potency, µM (series often up to 102 µM), for the others: top-dose activity, negative = inhibition, hits mostly inhibitors; also: % is scaled to controls: 0 for no effect and ±100 for the full control effect; nearly all actives have a fitted effect of over 75% in size
Target sequence (Q96KQ7 913-1193 limits assumed): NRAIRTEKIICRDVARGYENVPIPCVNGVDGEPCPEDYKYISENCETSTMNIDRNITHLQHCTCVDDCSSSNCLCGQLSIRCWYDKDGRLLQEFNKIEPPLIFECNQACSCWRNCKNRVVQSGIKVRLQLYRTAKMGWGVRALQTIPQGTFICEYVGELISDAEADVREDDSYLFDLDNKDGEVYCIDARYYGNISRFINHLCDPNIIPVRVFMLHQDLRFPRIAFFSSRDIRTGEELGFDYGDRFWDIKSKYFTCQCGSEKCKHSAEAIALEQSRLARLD
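Signal arises when biotinylated H3K9 peptide, once monomethylated, bridges streptavidin donor and antibody-captured acceptor beads. Enzyme at 20 nM was preincubated 15 min with test compounds; peptide 500 nM and SAM 20 uM then reacted for 2 h.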
BAZ2B inh: blocks human BAZ2B; Q9UIF8; AlphaScreen BAZ2B-H3K14Ac peptide displacement; Potency, µM (series often up to 114 µM), without a hit: at the highest dose activity change, negative = inhibition, usual class: inhibitors; hit rate 4.4% among 360,000; AID 504333; also: % is scaled to controls: 0 for no effect and ±100 for the full control effect; nearly all actives have a fitted effect of over 60% in size
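Complex of BAZ2B and biotin-H3K14Ac (50 nM apiece) forms over 30 min at RT, then faces library compounds up to 110 uM for another 30 min; AlphaScreen beads added, 20 min dark incubation, luminescence read.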
HP1b chromo inh: inhibitors of HP1-beta chromodomain binding to methylated histone tails; P83916; AlphaScreen HP1-beta / biotin-H3K9me3 peptide binding; Potency, µM (series often up to 114 µM), inactives show at the top dose activity change, negative = inhibition, hits mostly inhibitors; hit rate 0.56% among 390,000; AID 540317; also: nearly all actives have a fitted effect of over 70% in size
Target sequence (P83916 whole entry, looked up): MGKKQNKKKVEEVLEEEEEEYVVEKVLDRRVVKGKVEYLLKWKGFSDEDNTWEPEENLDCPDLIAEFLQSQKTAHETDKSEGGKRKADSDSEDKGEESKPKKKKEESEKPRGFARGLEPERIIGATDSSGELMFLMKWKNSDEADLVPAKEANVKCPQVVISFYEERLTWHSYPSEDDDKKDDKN
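Compound inhibition of the preformed complex between 50 nM HP1-beta and 50 nM biotinylated H3K9me3 peptide was read by AlphaScreen. Buffer was PBS pH 7.4 with 0.01% Tween-20. Incubations ran 30 min at room temperature, with 10 ug/mL donor/acceptor beads.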
Sfp PPTase inh: blocks B. subtilis Sfp PPTase activity | Biochemical Sfp PPTase activity, qHTS | Q9F4F7 | hit rate 3.5% among 310,000 | Potency, µM, for the others: largest response in the series, negative = inhibition, most hits filed as inhibitors;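 also: the enzyme is Sfp with the accession as filed and its product quenches rhodamine fluorescence; 0% = enzyme reaction without inhibitor and -100% = no enzyme wells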
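Buffer: 50 mM Hepes-Na pH 7.6, 10 mM MgCl2, 0.01% Nonidet P-40, 0.01% BSA. Enzyme 15 nM, pre-exposed to compound 15 min; substrates then added and fluorescence change tracked over 30 min.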
PLK1 PBD block: PLK1 (human) polo-box domain binding inhibition; P53350; Plk1 PBD binding of FITC phosphopeptide, fluorescence polarization; Potency, µM, for inactives: max response, negative = inhibition, hits mostly inhibitors; hit rate 2.8% among 360,000; also: series mostly up to about 57 µM; % is scaled to controls: 0 for no effect and ±100 for the full control effect; nearly all actives have a fitted effect of over 65% in size
JMJD2A Tudor: blocks the human JMJD2A Tudor domain. hit rate 4.4% among 390,000. AlphaScreen JMJD2A-Tudor / H3K4me3 peptide binding. Potency, µM (titrated, usually from 114 µM), for the others: top-dose activity change, negative = inhibition, usual class: inhibitors; also: % is scaled to controls: 0 for no effect and ±100 for the full control effect; nearly all actives have a fitted effect of over 50% in size
The depositor's hits bear a star; ! = not confirmed by another sample; [ ] = another dose, or the depositor's remark. An excerpt weighted towards active compounds, which were near 12% of everything screened. Calls follow the shape of the dose curve; as a rule, active = well fitted curve in the direction sought with a large enough effect; inconclusive = small, poorly fitted or top-dose-only effect, or another doubt; inactive = no such curve, though single readings can be large; an effect the other way counts as inactive or inconclusive. Potency is read from the fitted curve at half-maximal effect.

Results for Cc1ccc(-n2nc3ccc(NC(=O)c4ccc5c(c4)OCO5)cc3n2)cc1 ?
G9a block: 71µM*; BAZ2B inh: -6%; HP1b chromo inh: 17%; Sfp PPTase inh: 3%; PLK1 PBD block: -3%; JMJD2A Tudor: -14%

What do the screens show for `CS(=O)(=O)C1=NSC2=NC(=O)/C(=C\c3cccn3-c3ccccc3Cl)C(=N)N21`?
G9a block: 50µM*; BAZ2B inh: 50µM*; HP1b chromo inh: 25%; Sfp PPTase inh: -5%; PLK1 PBD block: inconclusive; JMJD2A Tudor: inconclusive

What do the screens show for `Oc1c(N=NC(=S)Nc2ccccc2F)c2ccccc2n1Cc1ccccc1F`?
G9a block: 11µM*; BAZ2B inh: -32%; HP1b chromo inh: inconclusive; Sfp PPTase inh: 2%; PLK1 PBD block: -1%; JMJD2A Tudor: inconclusive

What do the screens show for `Cc1cc(C)c(NC(=S)NCC2CCN(C(C)c3ccccc3)C2)c(C)c1` (stereo unspecified)?
G9a block: 10µM*; BAZ2B inh: -11%; HP1b chromo inh: -23%; Sfp PPTase inh: 3.5µM*; PLK1 PBD block: 2.7µM*; JMJD2A Tudor: inconclusive

Results for Cc1ccc(N2CCN(C(C(=O)Nc3c(C)cccc3C)c3ccccc3OC(F)(F)F)CC2)cc1 (stereo unspecified) ?
PLK1 PBD block: -10%

Results for COC(=O)[C@@]1(Cc2ccc(OC)cc2)[C@H]2c3cc(C(=O)N4CCCC4)n(CCF)c3C[C@H]2CN1C(=O)c1ccccc1 ?
Sfp PPTase inh: -18%

How did Cc1c(C)n(C)c2ccc(C(=O)Nc3cccc4ccccc34)cc12 do in these assays?
G9a block: 50µM*; BAZ2B inh: inconclusive; HP1b chromo inh: inconclusive; Sfp PPTase inh: -11%; PLK1 PBD block: -2%; JMJD2A Tudor: inconclusive

Results for Cc1cccc(C)c1NC(=O)C(c1ccccc1)N1CCN(c2ccc(C(F)(F)F)cn2)CC1 (stereo unspecified) ?
PLK1 PBD block: -3%

What do the screens show for `COc1ccc(CCNC(=O)CSc2ccc3ccccc3c2)cc1OC`?
G9a block: 25µM*; BAZ2B inh: 3%; HP1b chromo inh: 33%; Sfp PPTase inh: -28%; PLK1 PBD block: -3%; JMJD2A Tudor: -19%

How did NC(=O)CC[C@@H]1NC(=O)[C@H](CO)NC(=O)c2cc([N+](=O)[O-])cc(I)c2OCC[C@@H](C(N)=O)NC1=O do in these assays?
G9a block: 45µM*; BAZ2B inh: -5%; HP1b chromo inh: 17%; Sfp PPTase inh: 17%; PLK1 PBD block: -4%; JMJD2A Tudor: -29%

What do the screens show for `Cc1ccccc1OC(=O)CSc1nnc(-c2ccc(F)cc2)o1`?
G9a block: -36%[59 µM]; BAZ2B inh: -2%; HP1b chromo inh: 66%; JMJD2A Tudor: 1%

What do the screens show for `COc1ccc(OC)c(NC(=O)Cn2cc(C(=O)c3ccc(Cl)cc3)c(=O)c3cc(OC)ccc32)c1`?
G9a block: 3%[59 µM]; BAZ2B inh: -4%; HP1b chromo inh: 18%; JMJD2A Tudor: -20%

What do the screens show for `COC(=O)c1cnc2c(C(F)(F)F)cccc2c1OC`?
G9a block: -24%[12.7 µM]; BAZ2B inh: 4%; HP1b chromo inh: 32%; Sfp PPTase inh: 14%; PLK1 PBD block: -1%; JMJD2A Tudor: -5%

Results for CCOC(=O)CCN1C(=O)[C@H]2[C@H]3[C@H](O)[C@H](O)C/C(=N/NC(=O)OCc4ccc(OC)cc4)[C@@H]3CC[C@@H]2C1=O ?
Sfp PPTase inh: 8%

Results for Cc1cc(C)n2nc(CC(=O)NNC(=O)COc3ccccc3)nc2n1 ?
G9a block: 25µM*; BAZ2B inh: -9%; HP1b chromo inh: 35%; Sfp PPTase inh: 2%; PLK1 PBD block: -10%; JMJD2A Tudor: -3%

What do the screens show for `COC(=O)c1c(NC(=O)CCCOc2cccc(C)c2)sc2c1CCC2`?
G9a block: 9%[59 µM]; BAZ2B inh: -7%; HP1b chromo inh: 15%; JMJD2A Tudor: 23%

What do the screens show for `O=[N+]([O-])c1ccc(NN=Cc2cccc([N+](=O)[O-])c2)cc1`?
HP1b chromo inh: -17%; PLK1 PBD block: -16%; JMJD2A Tudor: inconclusive

What do the screens show for `Cc1ccc2[nH]c(=O)c(NC(N)=S)nc2c1`?
G9a block: inconclusive; BAZ2B inh: 2%; HP1b chromo inh: 12%; Sfp PPTase inh: -19%; PLK1 PBD block: -4%; JMJD2A Tudor: -25%

How did COCCn1c(=O)c(-c2cc(F)cc(F)c2)nc2cnc(OC)nc21 do in these assays?
G9a block: -2%[12.7 µM]; Sfp PPTase inh: 13%

How did O=C(O)CCNc1cc2ccccc2cc1C(=O)O do in these assays?
G9a block: inconclusive; HP1b chromo inh: -21%; Sfp PPTase inh: inconclusive; PLK1 PBD block: -12%; JMJD2A Tudor: 40µM*

What do the screens show for `COc1ccc(CCn2nnnc2C2(c3ccc(C)cc3)CC2)cc1`?
G9a block: -5%[59 µM]

How did CCC(CO)Oc1cc(NCc2ccccc2Cl)c2ncn(C(C)C)c2c1 (stereo unspecified) do in these assays?
G9a block: -12%[2.33 µM]; BAZ2B inh: inconclusive; HP1b chromo inh: -22%; PLK1 PBD block: -16%; JMJD2A Tudor: 50µM*

Results for NC(=O)NCC(c1ccccc1)C1CCCCC1 (stereo unspecified) ?
BAZ2B inh: 4%; HP1b chromo inh: 37%; Sfp PPTase inh: 11%; PLK1 PBD block: -6%; JMJD2A Tudor: -12%

How did O=C(NCc1cccc(Br)c1)c1ccc(NC(=O)N2CCCCc3ccccc32)cc1 do in these assays?
G9a block: 52%[59 µM]; BAZ2B inh: 7%; HP1b chromo inh: 14%; JMJD2A Tudor: -18%

How did CN1CCN(C2=Nc3c(Cl)cc(Cl)c4cccc2c34)CC1 do in these assays?
G9a block: inconclusive; BAZ2B inh: 28µM*; HP1b chromo inh: inconclusive; Sfp PPTase inh: -22%; PLK1 PBD block: inconclusive; JMJD2A Tudor: 50µM*

How did CSc1nsc(SCC(=O)Nc2ccccc2C(N)=O)n1 do in these assays?
G9a block: 79µM*; BAZ2B inh: -3%; HP1b chromo inh: 13%; Sfp PPTase inh: 2%; PLK1 PBD block: -16%; JMJD2A Tudor: -6%

What do the screens show for `CC(C)C[C@H]1CN([C@@H](Cc2ccccc2)CN2CCC[C@H]2CN2C(=O)C(=O)NC[C@@H]2Cc2ccccc2)C(=O)C(=O)N1CCc1ccccc1`?
PLK1 PBD block: -7%

From PubChem
